High-throughput results from PubChem BioAssay.
KCNQ2 inh: blocks the rat KCNQ2 potassium channel. CHO-K1 KCNQ2, FluxOR thallium flux, 20 min; stronger effect = lower value. actives 1.1% (n = 310,000). O88943. AID 2156. B-score at 10 µM;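 active = fluorescence ratio B-score at most minus 3 library SDs, with starting brightness B-score within 2 library SDs, cut at about -5.5 in these data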
KCNQ2 pot: potentiators of rat KCNQ2 potassium channel. CHO-K1 KCNQ2, FluxOR thallium flux fluorescence; stronger effect = higher value. B-score at 10 µM. actives 0.54% (n = 310,000);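 active = fluorescence ratio B-score at least 3 SD of library B-scores, with initial fluorescence B-score within 3 of them, cut at about 5.3 in these data; same plate scores as AID 2156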;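 note: B-score of peak minus minimum over baseline fluorescence ratio after K+ and Tl+ stimulus; positive B-score means potentiation of KCNQ2 with more thallium influx and brighter signal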
KCNQ2 inh conf: confirmation of rat KCNQ2 potassium channel inhibitors. shares compounds with KCNQ2 inh. KCNQ2-expressing cells, thallium flux, inhibition; stronger effect = lower value. activity change, negative = inhibition, % at 10 µM. actives 57% (n = 1,000). AID 493025;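 note: 0% = vehicle wells and values are ratio percent relative to vehicle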
KCNQ1 spec: KCNQ2 inhibitor that also affects human KCNQ1 channel; KCNQ1-expressing cells, FluxOR thallium flux fluorescence; stronger effect = lower value; AID 493026; shares compounds with KCNQ2 inh; activity change, negative = inhibition, % at 10 µM; actives 15% (n = 1,000);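 active = activity change at least 3 SD of negative controls below their mean in both duplicate wells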;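 note: CHO cells stably transfected with KCNQ1 and depolarized by potassium stimulus; peak minus minimum fluorescence over baseline after thallium addition; 0% = vehicle negative control and -100% = blank without thallium stimulus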
Target sequence (P51787 whole entry, looked up): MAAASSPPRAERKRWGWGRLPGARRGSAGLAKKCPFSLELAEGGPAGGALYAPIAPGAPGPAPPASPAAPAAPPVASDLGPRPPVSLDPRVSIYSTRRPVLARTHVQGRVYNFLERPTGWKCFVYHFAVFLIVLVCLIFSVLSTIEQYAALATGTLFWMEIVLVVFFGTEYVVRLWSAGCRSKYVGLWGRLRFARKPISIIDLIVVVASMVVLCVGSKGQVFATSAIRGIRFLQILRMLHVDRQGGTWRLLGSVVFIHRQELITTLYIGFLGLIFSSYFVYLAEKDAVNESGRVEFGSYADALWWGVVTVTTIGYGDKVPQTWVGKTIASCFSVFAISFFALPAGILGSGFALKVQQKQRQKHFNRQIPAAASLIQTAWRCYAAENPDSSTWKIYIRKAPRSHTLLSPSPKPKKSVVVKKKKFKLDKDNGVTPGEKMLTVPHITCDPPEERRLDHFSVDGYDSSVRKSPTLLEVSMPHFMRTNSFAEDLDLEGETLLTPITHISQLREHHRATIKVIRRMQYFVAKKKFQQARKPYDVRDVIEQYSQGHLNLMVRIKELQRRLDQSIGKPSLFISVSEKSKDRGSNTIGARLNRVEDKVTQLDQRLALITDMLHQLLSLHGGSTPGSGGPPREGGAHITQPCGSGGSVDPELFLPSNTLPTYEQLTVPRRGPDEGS
CHO Tl ctr: KCNQ2 inhibitor counter-screen hit in parental CHO cells; actives 14% (n = 1,000); activity change, % at 10 µM; shares compounds with KCNQ2 inh; thallium flux counter-screen; stronger effect = lower value;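 note: 0% = vehicle negative controls with stimulus buffer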
KCNQ2 inh confirm: blocks rat KCNQ2 current in automated patch clamp | shares compounds with KCNQ2 inh | KCNQ2-expressing cells | calls only at 10 µM | actives 49% (n = 550)
* marks the source's active call; other numbers are inactive results; i = inactive; . = not tested or not shown; + = active, no number. This is a sample that favours compounds with a hit; in the whole collection about 1.6% have one here. Unless noted, the rule behind the calls is not given here.

SMILES | KCNQ2 inh | KCNQ2 pot | KCNQ2 inh conf | KCNQ1 spec | CHO Tl ctr | others
COc1ccc(C(CNC(=O)C2CCN(S(=O)(=O)c3ccc(F)cc3)CC2)N(C)C)cc1 (centres undefined) | i | . | . | . | .
CC(C)c1ccc(NC2CCCN(C(=O)c3ccoc3)C2)cc1 (centres undefined) | i | . | . | . | .
CCn1c(SCC(=O)Nc2cc(Cl)ccc2OC)nnc1C1CC1 | i | . | . | . | .
c1ccc(N2CCN(c3ccccc3)C2c2cccs2)cc1 | -7* | -7 | i | i | i
Cc1ccccc1OCC(=O)NNC(=O)C1CCN(c2ncnc3sc(C)c(C)c23)CC1 | i | . | . | . | .
CC(=O)Oc1ccc2nc(-c3ccc(Br)o3)oc(=O)c2c1 | i | . | . | . | .
O=C(NNc1cc(N2CCOCC2)nc(N2CCOCC2)n1)c1ccc(Cl)c(Cl)c1 | i | 3.1 | . | . | .
Cc1ccc(NC(=O)NNC(=O)COc2ccc(Cl)cc2)cc1 | i | 0.66 | . | . | .
C=CC[n+]1c(/C=C2\C=Cc3cc(C)ccc3N2CC)ccc2ccccc21 | -9.8* | -9.8 | i | i | i
O=C(CSc1nnc(-c2ccco2)n1Cc1ccccc1)c1ccccc1 | i | . | . | . | .
Fc1ccc(-c2csc(N3CCC(c4ccccc4)C3)n2)cc1 (centres undefined) | -9.5* | -9.5 | i | i | i
CC(C)CN(C)Cc1c(C(=O)N2CCc3ccccc3C2)nc2ccc(Cl)cn12 | -8.7* | -8.7 | -32%* | -38%* | -25%* | KCNQ2 inh confirm=+
Cc1c(C(=O)N2CCN(Cc3ccccc3)CC2)oc2c1C(=O)CCC2 | i | 1.7 | . | . | .
O=C(NC1CC1)C1CCN(C2CCN(C(=O)CC3=CCCCC3)CC2)CC1 | i | . | . | . | .
N#Cc1ccccc1Cn1cc(/C=C/[N+](=O)[O-])c2ccccc21 | i | . | . | . | .
Cc1ccc(CNS(=O)(=O)c2ccc3c(c2)n(C)c(=O)n3C)cc1 | i | . | . | . | .
COc1ccc(NC2c3ccccc3C(=O)N2c2ccccn2)cc1 (centres undefined) | i | . | . | . | .
CC1CCC(NC(=O)CCNS(=O)(=O)c2ccc3c(c2)CCC(=O)N3)CC1 (centres undefined) | i | . | . | . | .
CCOc1ccccc1NC(=O)C1CCCN(S(=O)(=O)c2ccc(-n3cnnn3)cc2)C1 (centres undefined) | i | 0.1 | . | . | .
Cc1nnc(SC(C)C(=O)NC2CCCc3ccccc32)n1-c1ccccc1 (centres undefined) | -6.6* | -6.6 | -37%* | i | i | KCNQ2 inh confirm=+
C=CCn1c(C)cc(C(=O)COC(=O)COc2ccccc2C#N)c1C | i | . | . | . | .
O=C(COc1ncnc2ccc(Br)cc12)N1CCOCC1 | i | 0.98 | . | . | .
O=C(CCN1CCN(c2ccccc2)CC1)c1ccc(Br)cc1 | -8.2* | -8.2 | -22%* | i | i | KCNQ2 inh confirm=i
N#CCCn1cc(CNC2CCC(O)CC2)c2ccccc21 (centres undefined) | i | 0.19 | . | . | .
O=C(NCC(c1ccco1)N1CCc2ccccc2C1)c1ccc(Br)cc1 (centres undefined) | -9.7* | -9.7 | -37%* | i | i | KCNQ2 inh confirm=+
SMILES | KCNQ2 inh | KCNQ2 pot | KCNQ2 inh conf | KCNQ1 spec | CHO Tl ctr | others
CCc1nc(SCC(=O)Nc2cc(C)ccc2OC)c2c(C)c(C)sc2n1 | -6.8* | -6.8 | i | i | i
COc1cc2cc(C(c3nnnn3C3CCCCC3)N(C)C3CCCCC3)c(=O)[nH]c2cc1OC (centres undefined) | -11* | -11 | i | i | i
CCN1CCc2nc3ccccc3c(C(=O)Nc3ccc(F)cc3)c2C1 | -9.4* | -9.4 | i | i | i
CCCc1nc(SCC(=O)NCc2ccco2)c2c(=O)n(C)c(=O)n(C)c2n1 | i | 2.5 | . | . | .
COCCCNC(=S)N1CCC(C(=O)c2ccc(Cl)cc2)CC1 | i | 0.22 | . | . | .
COc1ccc(NC(=O)c2cccc(N3C(=O)C4CC=C(C)CC4C3=O)c2)c(OC)c1 (centres undefined) | i | . | . | . | .
NC(=O)c1ccccc1NC(=S)NC(=O)c1ccc(Br)o1 | i | . | . | . | .
COc1ccc(C(=O)c2c(C)c3ccccc3n2CC(O)CNC(C)C)cc1 (centres undefined) | i | 0.75 | . | . | .
COc1ccc(NC(=O)c2c(-c3c(Cl)cccc3Cl)noc2C)c(OC)c1 | i | . | . | . | .
CNS(=O)(=O)c1cn(CC(=O)NCc2ccc(N(C)C)cc2)cc1S(=O)(=O)NC | i | 0.46 | . | . | .
Cn1cccc1/C=C1\CC(C(C)(C)C)C/C(=C\c2cccn2C)C1=O (centres undefined) | -11* | -11 | -72%* | -74%* | -68%* | KCNQ2 inh confirm=i
COc1cccc(C2CC(=O)C3=C(C2)Nc2ccccc2N(C(=O)CCC(=O)O)C3c2ccc(F)cc2)c1 (centres undefined) | i | . | . | . | .
CN(C)c1ccc(C2OC(=O)C(C)(C)C(=O)C2(C)C)cc1 (centres undefined) | i | . | . | . | .
O=C(CCN1CCOCC1)c1ccc(Br)cc1 | -7.4* | -7.4 | -47%* | -50%* | -36%* | KCNQ2 inh confirm=i
CCCn1ncc(C(=O)NC2CCCN(Cc3ccc(Cl)cc3)C2)c1C (centres undefined) | i | . | . | . | .
O=C(Cc1ccccc1)Nc1ccc(N2CCCC2)cc1 | i | 1.8 | . | . | .
O=C(CCCOc1ccc(Cl)cc1Cl)N1CCCc2ccccc21 | -14* | -14 | i | i | i
O=[N+]([O-])c1cc([N+](=O)[O-])c2oc(-c3ccccc3)c(Br)c2c1O | i | 4.5 | . | . | .
Cc1cccc(C(C)C)c1NC(=O)COC(=O)CNS(=O)(=O)c1ccccc1 | i | . | . | . | .
Cc1cc(C)cc(NC(=O)C(OC(=O)Cn2cnc3c2c(=O)n(C)c(=O)n3C)c2ccccc2)c1 (centres undefined) | -9* | -9 | -24%* | i | i | KCNQ2 inh confirm=i
CC(OC(=O)Cn1[nH]c(=O)c2ccccc2c1=O)C(=O)c1ccccc1 (centres undefined) | i | . | . | . | .
O=C(CC12CC3CC(CC(C3)C1)C2)Nc1ccccc1N1CCOCC1 | -6.8* | -6.8 | -30%* | -34%* | -20%* | KCNQ2 inh confirm=i
O=C(NCC(c1ccco1)N1CCc2ccccc2C1)c1cccc([N+](=O)[O-])c1 (centres undefined) | i | . | . | . | .
Cc1ccc(-c2cc(C(=O)N3CCCc4ccccc43)c3ccccc3n2)cc1 | -6.9* | -6.9 | i | i | i
COc1ccc(S(=O)(=O)N2CCN(c3ccc(F)cc3)CC2)cc1C(=O)N1CCOCC1 | i | . | . | . | .
SMILES | KCNQ2 inh | KCNQ2 pot | KCNQ2 inh conf | KCNQ1 spec | CHO Tl ctr | others
O=C(NNC(=O)c1ccc2c(c1)OCO2)NC1CCCCC1 | i | . | . | . | .
C/C(Cc1ccccc1)=N\NC(=O)c1ccc(F)cc1 | i | 2.8 | . | . | .
Cc1ccccc1-n1c(C)nnc1SCC(=O)NC1CCCc2ccccc21 (centres undefined) | -7.7* | -7.7 | i | i | i
Cn1c(NCc2cccc(Br)c2)nc2ccccc21 | -9* | -9 | -34%* | -28%* | -22%* | KCNQ2 inh confirm=+
COc1ccc(CC(=O)Oc2cc(C)ccc2C)cc1 | i | . | . | . | .
COc1ccc(Cl)cc1NC(=O)C(C)N(C)Cc1cccc(Cl)c1Cl (centres undefined) | -7.3* | -7.3 | i | i | i
CC(NCc1ccc(OCc2ccc(Cl)cc2)cc1)C(O)c1ccccc1 (centres undefined) | i | . | . | . | .
CCCn1c(=O)c(C(=O)NC(C)c2ccccc2)c(O)c2ccccc21 (centres undefined) | -11* | -11 | i | i | i
